Reference: PubChem BioAssay (EPA / NIEHS)
The source made the active and inactive calls. Rule for the calls: active = hit-call score of the fitted dose curve at least 0.9, where 1 is the maximum; inactive = score below 0.9.

Tests used:
[1] = read-out: Tumor necrosis factor receptor superfamily member 6 (Homo sapiens) (UniProt P25445); test: LTEA_HepaRG_FAS: Life Technologies and Expression Analysis (LTEA) Assay for Fas cell surface death receptor (FAS) using HepaRG (AID 2283447); details: mRNA level, 48 h; actives raise or lower the signal
Outline: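 FAS transcript level was measured by TaqMan qRT-PCR against three housekeeping genes after 48 h chemical exposure. Cells were HepaRG, 0.5% DMSO vehicle, with a top concentration of 100 uM and half-log dilutions over eight points, in duplicate.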

[2] = read-out: Fatty acid synthase (Homo sapiens) (UniProt P49327); test: LTEA_HepaRG_FASN: Life Technologies and Expression Analysis (LTEA) Assay for Fatty Acid Synthase (FASN) using HepaRG (AID 2283448); details: mRNA level, 48 h; actives raise or lower the signal;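 for AC50: differentiated human HepaRG liver cells in serum-free induction medium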
Outline: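 Transcript-level assay: HepaRG liver cells are treated for 48 h across an eight-point range topping at 100 uM, and FASN mRNA, normalized to three housekeeping genes, is compared with DMSO controls in both directions.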

[3] = read-out: Cyclin D2 (CCND2), CCND2 (gene 894); test: LTEA_HepaRG_CCND2: Life Technologies and Expression Analysis (LTEA) Assay for Cyclin D2 (CCND2) using HepaRG (AID 2283449); details: mRNA level, 48 h; actives raise or lower the signal
Outline: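 Read-out is CCND2 mRNA level measured by qRT-PCR in human HepaRG liver cells and normalised to three housekeeping genes. Chemicals were applied for 48 h at up to 100 uM, with gain or loss fitted relative to 0.5% DMSO.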

[4] = read-out: Cyclin Dependent Kinase Inhibitor 1A (CDKN1A), CDKN1A (gene 1026); test: LTEA_HepaRG_CDKN1A: Life Technologies and Expression Analysis (LTEA) Assay for Cyclin Dependent Kinase Inhibitor 1A (CDKN1A) using HepaRG (AID 2283450); details: mRNA level, 48 h; actives raise or lower the signal
Outline: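 HepaRG, 48 h dosing, 8-pt half-log series from 100 uM top, 0.5% DMSO vehicle, duplicates. Readout: TaqMan qRT-PCR of CDKN1A transcript, housekeeping-normalized (ACTB, GAPDH, POLR2A). Up/down curve fit relative to DMSO.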

[5] = read-out: Cyclin D1 (CCND1), CCND1 (gene 595); test: LTEA_HepaRG_CCND1: Life Technologies and Expression Analysis (LTEA) Assay for Cyclin D1 (CCND1) using HepaRG (AID 2283451); details: mRNA level, 48 h; actives raise or lower the signal
Outline: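 qRT-PCR (Fluidigm 96.96 array) read-out of transcript level, housekeeping-normalized (ACTB/GAPDH/POLR2A). HepaRG cells, 48 h chemical exposure, 8-point half-log series from 100 uM, 0.5% DMSO vehicle; gain or loss relative to DMSO baseline.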

[6] = read-out: catalase (CAT), CAT (gene 847); test: LTEA_HepaRG_CAT: Life Technologies and Expression Analysis (LTEA) Assay for catalase (CAT) using HepaRG (AID 2283452); details: mRNA level, 48 h; actives raise or lower the signal
Outline: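 Expression of CAT was quantified by TaqMan qRT-PCR with ACTB/GAPDH/POLR2A normalization after 48 h chemical exposure of HepaRG. Eight-point half-log series, top 100 uM, in 0.5% DMSO; gain or loss fitted against vehicle.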

[7] = read-out: flavin-containing dimethylaniline monooxygenases 3 (FMO3), FMO3 (gene 2328); test: LTEA_HepaRG_FMO3: Life Technologies and Expression Analysis (LTEA) Assay for flavin-containing dimethylaniline monooxygenases 3 (FMO3) using HepaRG (AID 2283453); details: mRNA level, 48 h; actives raise or lower the signal;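 for AC50: differentiated human HepaRG liver cells in serum-free induction medium; FMO3 transcript by TaqMan qRT-PCR normalized to ACTB GAPDH and POLR2A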
Outline: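 HepaRG, 48 h exposure, 8-pt half-log series from 100 uM, 0.5% DMSO vehicle, duplicates; FMO3 transcript by Fluidigm TaqMan qRT-PCR, housekeeping-normalized; gain/loss fit vs DMSO.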

[8] = read-out: Cytochrome P450 (CYP1A1), CYP1A1 (gene 1543); test: LTEA_HepaRG_CYP1A1: Life Technologies and Expression Analysis (LTEA) Assay for Cytochrome P450 (CYP1A1) using HepaRG (AID 2283454); details: mRNA level, 48 h; actives raise or lower the signal
Outline: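 qRT-PCR read-out: CYP1A1 transcript normalized to three housekeeping genes, fitted bidirectionally against 0.5% DMSO vehicle baseline. Human HepaRG cells, 48 h chemical exposure, 8-point half-log series topping at 100 uM.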

[9] = read-out: CFLAR gene, CFLAR (gene 8837); test: LTEA_HepaRG_CFLAR: Life Technologies and Expression Analysis (LTEA) Assay for CFLAR gene using HepaRG (AID 2283455); details: mRNA level, 48 h; actives raise or lower the signal
Outline: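 HepaRG, 48 h exposure, 8-pt conc-response (100 uM top, half-log), 0.5% DMSO vehicle, duplicates. CFLAR expression by qRT-PCR; ACTB/GAPDH/POLR2A normalization; gain or loss fit vs DMSO baseline.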

[10] = read-out: growth arrest and DNA damage 45 (GADD45A), GADD45A (gene 1647); test: LTEA_HepaRG_GADD45A: Life Technologies and Expression Analysis (LTEA) Assay for growth arrest and DNA damage 45 (GADD45A) using HepaRG (AID 2283458); details: mRNA level, 48 h; actives raise or lower the signal
Outline: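 Human HepaRG liver cells are treated in duplicate for 48 h with chemicals in 0.5% DMSO, highest concentration 100 uM. Expression is read by qRT-PCR and analyzed in both directions against vehicle.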

[11] = read-out: Forkhead box O3 (FOXO3), FOXO3 (gene 2309); test: LTEA_HepaRG_FOXO3: Life Technologies and Expression Analysis (LTEA) Assay for Forkhead box O3 (FOXO3) using HepaRG (AID 2283459); details: mRNA level, 48 h; actives raise or lower the signal
Outline: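 HepaRG, 48 h post-dose; 8 conc., half-log from 100 uM, 0.5% DMSO, duplicates; serum-free induction medium. Readout: FOXO3 mRNA, TaqMan qRT-PCR, housekeeping-normalized. Bidirectional curve fit vs DMSO baseline.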

[12] = read-out: Forkhead box O1 (FOXO1), FOXO1 (gene 2308); test: LTEA_HepaRG_FOXO1: Life Technologies and Expression Analysis (LTEA) Assay for Forkhead box O1 (FOXO1) using HepaRG (AID 2283456); details: mRNA level, 48 h; actives raise or lower the signal
Outline: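 Readout is FOXO1 transcript level by multiplexed qRT-PCR against three housekeeping genes, curve-fitted in both directions relative to 0.5% DMSO vehicle. Human HepaRG cultures received chemicals for 48 h, up to 100 uM in half-log steps.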

[13] = CEETOX_H295R_CORTISOL: CeeTox H295R High-throughput Steroidogenesis Assay for Cortisol (AID 2283438); details: actives raise or lower the signal;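 note: cortisol secreted into medium quantified by LC-MS/MS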
Outline: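 Human adrenocortical H295R cells (passage ≤10) received test chemicals for 48 h after forskolin priming. Secreted cortisol was measured by LC-MS/MS.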

[14] = CEETOX_H295R_PROG: CeeTox H295R High-throughput Steroidogenesis Assay for Progesterone (PROG) (AID 2283442); details: actives raise or lower the signal;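 for AC50: human H295R adrenal cells primed with 10 µM forskolin before dosing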
Outline: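 Progesterone read-out: HPLC-MS/MS on MTBE extracts of conditioned medium after 48 h chemical exposure of forskolin-primed (10 uM, 48 h) H295R cells. Gain or loss of signal was fitted relative to DMSO baseline.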

Measured: AC50

Fatty acid synthase (Homo sapiens), sequence (P49327 whole entry, looked up): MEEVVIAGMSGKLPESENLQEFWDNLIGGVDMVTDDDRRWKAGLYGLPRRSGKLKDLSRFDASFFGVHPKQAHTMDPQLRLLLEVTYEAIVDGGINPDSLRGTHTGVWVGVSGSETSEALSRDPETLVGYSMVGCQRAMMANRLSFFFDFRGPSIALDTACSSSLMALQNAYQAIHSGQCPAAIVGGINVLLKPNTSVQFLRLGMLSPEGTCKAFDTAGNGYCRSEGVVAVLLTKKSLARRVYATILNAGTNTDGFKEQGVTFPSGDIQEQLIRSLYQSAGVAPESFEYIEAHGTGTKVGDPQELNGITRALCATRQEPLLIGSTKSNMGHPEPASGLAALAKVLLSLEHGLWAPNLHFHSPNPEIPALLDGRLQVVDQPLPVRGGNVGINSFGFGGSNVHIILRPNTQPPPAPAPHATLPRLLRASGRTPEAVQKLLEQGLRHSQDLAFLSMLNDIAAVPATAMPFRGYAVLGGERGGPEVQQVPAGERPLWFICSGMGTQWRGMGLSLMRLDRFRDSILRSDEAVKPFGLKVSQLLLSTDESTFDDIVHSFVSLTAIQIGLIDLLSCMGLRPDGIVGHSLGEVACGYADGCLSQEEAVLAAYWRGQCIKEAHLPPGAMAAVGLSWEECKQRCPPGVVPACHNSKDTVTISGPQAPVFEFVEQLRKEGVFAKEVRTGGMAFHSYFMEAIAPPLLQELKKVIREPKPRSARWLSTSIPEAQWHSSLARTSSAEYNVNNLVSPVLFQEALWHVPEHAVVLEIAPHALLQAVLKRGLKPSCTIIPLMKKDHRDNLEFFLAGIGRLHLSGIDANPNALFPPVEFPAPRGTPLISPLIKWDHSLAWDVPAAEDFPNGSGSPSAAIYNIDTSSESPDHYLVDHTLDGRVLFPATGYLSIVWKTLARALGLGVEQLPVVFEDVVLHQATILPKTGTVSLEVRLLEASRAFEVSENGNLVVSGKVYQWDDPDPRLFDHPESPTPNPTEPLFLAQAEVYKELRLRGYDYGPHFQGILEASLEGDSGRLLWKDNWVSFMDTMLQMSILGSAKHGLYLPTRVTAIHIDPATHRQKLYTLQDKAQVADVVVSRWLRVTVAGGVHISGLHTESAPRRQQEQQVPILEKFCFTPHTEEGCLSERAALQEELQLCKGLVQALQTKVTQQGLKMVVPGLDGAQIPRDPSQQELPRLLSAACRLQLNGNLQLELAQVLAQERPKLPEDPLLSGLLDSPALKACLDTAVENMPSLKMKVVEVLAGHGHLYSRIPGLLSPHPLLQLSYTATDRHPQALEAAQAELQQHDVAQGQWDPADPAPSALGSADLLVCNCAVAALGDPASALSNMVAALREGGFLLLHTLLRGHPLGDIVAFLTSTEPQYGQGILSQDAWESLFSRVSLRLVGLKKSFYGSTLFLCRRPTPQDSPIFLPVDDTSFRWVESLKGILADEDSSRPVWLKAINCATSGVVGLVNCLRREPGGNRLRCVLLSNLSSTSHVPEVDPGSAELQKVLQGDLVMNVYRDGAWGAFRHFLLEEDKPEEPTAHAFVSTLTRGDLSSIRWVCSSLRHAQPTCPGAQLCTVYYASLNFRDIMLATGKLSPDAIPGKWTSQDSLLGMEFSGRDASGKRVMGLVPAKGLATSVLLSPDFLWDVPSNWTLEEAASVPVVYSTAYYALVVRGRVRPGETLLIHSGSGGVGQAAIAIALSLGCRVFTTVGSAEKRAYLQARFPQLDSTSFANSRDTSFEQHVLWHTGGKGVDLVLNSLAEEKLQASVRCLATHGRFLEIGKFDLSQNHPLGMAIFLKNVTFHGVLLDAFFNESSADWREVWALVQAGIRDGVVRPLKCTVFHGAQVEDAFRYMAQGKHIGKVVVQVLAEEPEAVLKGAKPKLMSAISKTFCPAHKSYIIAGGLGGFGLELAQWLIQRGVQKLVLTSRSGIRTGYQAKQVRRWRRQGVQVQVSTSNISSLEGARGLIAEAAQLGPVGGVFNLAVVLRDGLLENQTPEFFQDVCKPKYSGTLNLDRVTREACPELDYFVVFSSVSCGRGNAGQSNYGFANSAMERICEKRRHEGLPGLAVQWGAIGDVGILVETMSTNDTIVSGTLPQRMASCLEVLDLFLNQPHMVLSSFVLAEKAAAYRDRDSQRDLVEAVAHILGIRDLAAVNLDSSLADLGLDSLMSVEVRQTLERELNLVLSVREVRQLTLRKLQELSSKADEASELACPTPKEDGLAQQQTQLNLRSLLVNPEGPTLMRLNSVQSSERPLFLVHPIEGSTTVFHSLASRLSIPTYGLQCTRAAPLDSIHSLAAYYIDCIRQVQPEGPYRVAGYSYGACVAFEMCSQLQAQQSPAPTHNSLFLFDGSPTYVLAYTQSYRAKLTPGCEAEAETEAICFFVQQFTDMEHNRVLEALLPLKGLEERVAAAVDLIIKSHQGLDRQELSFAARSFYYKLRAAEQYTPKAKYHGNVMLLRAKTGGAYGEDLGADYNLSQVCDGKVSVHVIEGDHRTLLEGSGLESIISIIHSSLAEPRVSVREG

CN(C)[C@@H]1C(=O)C(C(N)=O)=C(O)[C@@]2(O)C(=O)C3=C(O)c4c(O)cccc4[C@@](C)(O)[C@H]3C[C@@H]12
active: [8] 34.7 µM
not listed: [12] | [13] | [14]
inactive: all other assays above

N#CC(Br)Br
not listed: [12] | [13] | [14]
inactive: all other assays above

CCCCCCCCOC(=O)c1ccc(C(=O)OCCCCCCCC)c(C(=O)OCCCCCCCC)c1
active: [8] 50.5 µM
not listed: [13] | [14]
inactive: all other assays above

CN(C)c1ccc(C(=O)c2ccc(N(C)C)cc2)cc1
active: [7] 50 µM | [8] 14.6 µM
not listed: [13] | [14]
inactive: all other assays above

Clc1ccc(C(c2ccc(Cl)cc2)C(Cl)Cl)cc1
active: [2] 73.7 µM | [8] 29.5 µM
not listed: [5] | [13] | [14]
inactive: all other assays above

CC(C)(C)OOC(C)(C)CCC(C)(C)OOC(C)(C)C
active: [8] 64.2 µM
not listed: [12] | [13] | [14]
inactive: all other assays above

Brc1ccc(Oc2ccccc2)cc1
active: [8] 50 µM
not listed: [5] | [13] | [14]
inactive: all other assays above

c1ccc(NNc2ccccc2)cc1
active: [8] 31.6 µM
not listed: [5] | [12]
inactive: all other assays above

N#CC(Br)(Br)C(N)=O
active: [14] 50 µM
not listed: [5] | [13]
inactive: all other assays above

OCCCl
not listed: [13] | [14]
inactive: all other assays above

ClC1=C(Cl)[C@]2(Cl)[C@H]3[C@H]([C@@H]4C=C[C@H]3C4)[C@@]1(Cl)C2(Cl)Cl
active: [2] 28.7 µM | [8] 38.3 µM
not listed: [12] | [13] | [14]
inactive: all other assays above

OCCCBr
not listed: [12] | [13] | [14]
inactive: all other assays above

Cc1ccc([N+](=O)[O-])cc1
active: [8] 9.92 µM
not listed: [13] | [14]
inactive: all other assays above

C[N+](C)(C)CC1CO1 (stereo not given)
active: [8] 50 µM
not listed: [13] | [14]
inactive: all other assays above

O=C1CCCO1
active: [1] 50 µM | [10] 50 µM
not listed: [5] | [13] | [14]
inactive: all other assays above

CCCCOC(=O)c1ccccc1C(=O)OCc1ccccc1
active: [8] 15.1 µM
not listed: [5] | [13] | [14]
inactive: all other assays above

Oc1ccccc1Cl
not listed: [12] | [13] | [14]
inactive: all other assays above

CCCSC(=O)N(CCC)CCC
active: [8] 50 µM
not listed: [12] | [13] | [14]
inactive: all other assays above

c1ccc2c(c1)-c1cccc3cccc-2c13
active: [14] 4.8 µM | [2] 69.1 µM | [8] 33.3 µM
not listed: [1] | [13]
inactive: all other assays above

[Cl-].[Cl-].[Hg+2]
active: [8] 50 µM
not listed: [13] | [14]
inactive: all other assays above

CN(C)c1ccccc1
active: [8] 63.3 µM
not listed: [12] | [13] | [14]
inactive: all other assays above

C1=Cc2cccc3cccc1c23
active: [8] 20.9 µM
not listed: [12] | [13] | [14]
inactive: all other assays above

CCN(CC)N=O
active: [8] 76.5 µM
not listed: [12] | [13] | [14]
inactive: all other assays above

OCCOCCO
not listed: [5] | [13] | [14]
inactive: all other assays above

Clc1ccccc1Cl
not listed: [12] | [13] | [14]
inactive: all other assays above

Nc1ccc([N+](=O)[O-])cc1
active: [8] 50 µM
not listed: [12] | [13] | [14]
inactive: all other assays above
